Screens: PubChem, National Center for Advancing Translational Sciences (NCATS)
Compounds with a hit are over-represented: about 9.9% of the library has one in this group of screens.
IL-1B inflam inh = qHTS for Inhibitors of Inflammasome Signaling: IL-1-beta AlphaLISA Primary Screen | THP-1 LPS/ATP IL-1B secretion, AlphaLISA, 16 h; hits give low values | activity change, % at 57.5 µM | 4.7% of 360,000 active; in the data active = activity change below about -50%; inconclusive = mostly about -30% to -49%; note: % is set by controls: 0 for no effect and ±100 for the full control effect
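THP-1 cells pretreated 1 hr with compounds (up to 57.5 uM final), then stimulated with LPS (250 ng/mL final) plus ATP (1.25 mM final); secreted IL-1B measured by AlphaLISA after 16 hr, decreased signal indicating inhibition.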
SW480 rereplic = A quantitative high throughput screen for small molecules that induce DNA re-replication in SW480 colon adenocarcinoma cells. SW480 DNA re-replication, Hoechst DNA content imaging, 48 h. Potency, µM (series often up to 46.1 µM), for the others: at the top dose re-replication activation, most hits filed as activators. 1.8% of 340,000 active; note: potency is the fitted concentration of half-maximal effect; % of control where 0% means no effect; nearly all actives have a fitted effect of over 55% in size
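Image-based read-out: total Hoechst fluorescence of nuclei (405 nm excitation, 500-530 nm emission), with hits raising the fraction of high-intensity nuclei. SW480 colon cells incubated 48 hr with compounds at 37 C.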
MCF10A rerep = A quantitative high throughput screen for small molecules that induce DNA re-replication in MCF 10a normal breast cells. MCF 10A DNA re-replication, Hoechst nuclear intensity, 48 h. 2.9% of 350,000 active. Potency, µM (top dose mostly 46.1 µM), without a hit: at the top dose activity, positive = re-replication, usual class: activators; note: potency is the fitted concentration of half-maximal effect; % of control where 0% means no effect; nearly all actives have a fitted effect of over 50% in size
KB-3-1 tox = qHTS assay for MDR1-selective chemotherapeutics: Primary screen using the parental adenocarcinoma cell KB-3-1 | 1.4% of 400,000 active | KB-3-1 viability, CellTiter-Glo ATP luminescence, 72 h | Potency, µM (series often up to 46.1 µM), hits mostly cytotoxic | AID 1347075, 2019; note: potency is the fitted concentration of half-maximal effect; % is set by controls: 0 for no effect and ±100 for the full control effect; nearly all actives have a fitted effect of over 60% in size
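Parental KB-3-1 adenocarcinoma cells in phenol-red-free DMEM with 10% FBS were pin-treated with compounds at several concentrations, incubated 72 h at 37 °C, and viability read by CellTiter-Glo luminescence; concentration-effect curves were fitted after normalization.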
KB-V1 cytotox = qHTS assay for MDR1-selective chemotherapeutics: Primary screen using the drug-selected MDR subline cells KB-V1; 3.4% of 400,000 active; Potency, µM (series often up to 46.1 µM), actives largely listed as cytotoxic; KB-V1 MDR cells viability, CellTiter-Glo, 72 h; note: potency is the fitted concentration of half-maximal effect; % is set by controls: 0 for no effect and ±100 for the full control effect; nearly all actives have a fitted effect of over 60% in size
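KB-V1 MDR subline cells in DMEM (phenol-red free, 10% FBS) exposed to compounds in qHTS concentration series for 72 h at 37 degrees C. Viability read by CellTiter-Glo luminescence; concentration-effect curves fitted after normalization and correction.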
* = called active by the depositor; i = inactive; ? = inconclusive; . = not tested or not shown; ! = not active in a repeat; [ ] = dose if it differs, or a comment. Unless noted, calls come from the whole dose curve; as a rule, active = well fitted curve in the direction sought with a large enough effect; inconclusive = small, poorly fitted or top-dose-only effect, or another doubt; inactive = no such curve, though single readings can be large; an effect the other way counts as inactive or inconclusive.

SMILES | IL-1B inflam inh | SW480 rereplic | MCF10A rerep | KB-3-1 tox | KB-V1 cytotox
Cc1ccc(C(=O)c2cnc3cc4c(cc3c2S(=O)(=O)c2ccccc2)OCCO4)cc1 | -79.0* | ? | ? | ? | 16.4µM*
COC(CN(C(=O)CCl)C(C(=O)NC1CCCCC1)c1ccc(C)cc1)OC (stereo not given) | -92.6* | 5.8µM* | -6.0% | ? | ?
COc1cccc(N2CC(O)=C(c3nc4ccccc4s3)C2=N)c1 | 61.5 | 3.66µM* | ? | 7.31µM* | 3.26µM*
CCc1cccc2c(C(=O)CN3C(=O)NC4(CCc5ccccc54)C3=O)c[nH]c12 (stereo not given) | -57.7* | ? | 14.6µM* | ? | ?
CCN(CC)CCOc1cc2c(nn1)Oc1ccccc1N2C | -17.8 | -1.3% | -6.9% | i | ?
CCOC(=O)c1c(NC(=O)C2c3ccccc3Oc3ccccc32)sc(C(C)=O)c1C | ? | 1.8% | 19.6% | i | ?
O=C(NCc1ccccn1)c1cc(Cl)ccc1OCc1ccccc1 | -53.3* | -2.5% | -0.9% | i | i
CC1=CCC2C(=O)N(c3cccc(C(=O)Nc4ccc(Cl)cc4)c3)C(=O)C2C1 (stereo not given) | -80.1* | -1.2% | 5.3% | i | i
O=C(C#Cc1ccccc1)Nc1cccc(F)c1 | -106.3* | ? | ? | 23.1µM* | ?
CCC(=O)Nc1nc(NCc2ccccc2OC)n(-c2ccccc2)n1 | -1.0 | -14.2% | -2.2% | i | i
CC(C)n1c(SCC(=O)Nc2nc3ccccc3s2)nc2c1c(=O)n(C)c(=O)n2C | -52.1* | ? | ? | i | i
O=C(Nc1ccc(F)c(Cl)c1)c1csc(COCCO)n1 | 27.0 | . | . | i | i
COCCCNC(=S)N1CCCN(c2nc3cc(C)c(C)cc3cc2C#N)CC1 | -74.3* | ? | 18.4µM* | i | i
CCCN(CCC)CC(O)CN1C(=O)N(CN2C(=O)N(CC(O)CN(CCC)CCC)C(=O)C2(C)C)C(C)(C)C1=O (stereo not given) | -65.3* | 0.8% | 0.7% | i | ?
O=C(OCc1ccccc1)c1ccc(NCc2cc(O)ccc2O)cc1 | -76.2* | ? | ? | 3.66µM* | 2.59µM*
Cc1ccc(C(=O)NCCSC(C)(C)C)cc1[N+](=O)[O-] | 0.9 | -1.6% | 5.4% | i | i
CC(C)(C)c1ccc(S(=O)(=O)N2CCN(CCC#N)CC2)cc1 | -7.1 | -1.3% | 0.2% | i | i
Cc1nc(SCc2cccc(F)c2)c2oc3ccccc3c2n1 | 39.5 | -4.4% | 1.9% | i | i
c1ccc(-c2cnn3c(-c4ccccc4)c(-c4ccccc4)nc3n2)cc1 | 16.9 | 11.4% | 19.5% | i | i
CC(O)CNC(=O)C(=O)Nc1c2c(nn1-c1ccc(Cl)cc1)CSC2 (stereo not given) | . | . | . | i | i
O=S(=O)(N/N=C1/CC(c2ccccc2)Oc2ccccc21)c1ccc(Br)cc1 (stereo not given) | 1.5 | ? | 10.3µM* | 18.4µM* | 23.1µM*
COc1ccc2c(c1)c(C(=O)OCCN(C)C)c(C)n2C | -69.3* | -2.7% | ? | ? | ?
O=C(N/N=C/c1ccsc1)c1cc2ccccc2o1 | -10.7 | 1.4% | -13.3% | i | i
O=C(NCC1CCN(Cc2cccc(Cl)c2)CC1)Nc1ccc(F)c(Cl)c1 | . | . | . | ? | i
COc1cccc(C2c3[nH]c4ccccc4c3C[C@H]3C(=O)N(CCCOC(C)C)CC(=O)N23)c1 (stereo not given in full) | 6.7 | 0.3% | -1.6% | i | i
SMILES | IL-1B inflam inh | SW480 rereplic | MCF10A rerep | KB-3-1 tox | KB-V1 cytotox
CC(C)CNc1ncnc2c1ncn2[C@H]1CN(Cc2ccc(-c3ccccc3)cc2)C[C@@H](CO)O1 | -26.8 | . | . | ? | ?
COc1ccc(S(=O)(=O)N2CCOc3ccccc32)cc1 | 108.1 | 5.8µM* | 4.61µM* | i | i
O=C(Cc1ccc(Cl)cc1)NCCc1c[nH]c2ccccc12 | 1.1 | -2.8% | -11.8% | i | i
CCn1nc(C)c(CN2CCC(C(=O)Nc3cccc(-c4cccc(Cl)c4)c3)CC2)c1C | -18.1 | ? | -0.8% | i | i
CCN(C(=O)CSc1cc(C)c2ccccc2n1)c1c(N)n(Cc2ccccc2)c(=O)[nH]c1=O | -15.3 | -54.7% | 9.0% | i | i
COC(=O)C1CCN(S(=O)(=O)CCNC(=O)c2cccc(OC)c2)CC1 | 0.0 | -7.7% | 2.4% | i | i
N=c1c(C(=O)NCC2CCCO2)cc2c(=O)n3ccccc3nc2n1C1CCCC1 (stereo not given) | ? | ? | 5.17µM* | i | i
Cc1cc(O)c(C(C)C)cc1NC(=O)Nc1cccc2ccccc12 | -66.0* | -13.6% | 18.3% | i | i
COc1cccc(CN2CCCC(C(=O)N3CCCCC3)C2)c1 (stereo not given) | 31.1 | -2.1% | ? | i | i
CC(=O)n1cc(N(C(=O)CCl)c2ccc([N+](=O)[O-])cc2)c2ccccc21 | -100.8* | 16.4µM* | ? | ? | ?
Cc1cc2nc(-c3ccc(SCC(=O)Nc4ccc(S(=O)(=O)NC5CC5)cc4)nc3)[nH]c2cc1C | 40.6 | ? | 20.6µM* | i | i
N#CC1=C(N)Oc2n[nH]c(-c3cccnc3)c2C1c1ccc([N+](=O)[O-])o1 (stereo not given) | -97.1* | ? | ? | i | i
O=C1/C(=C/c2ccccc2)SC(=S)N1CCCC(=O)N1CCCCC1CCO (stereo not given) | -58.8* | 15.0% | 10.2% | ? | ?
COc1ccc(Cl)cc1NC(=O)NNC(=O)C(=O)Nc1ccc(F)cc1 | -6.2 | . | . | i | i
Cc1cc(CN(C)Cc2ccc(OCC(O)CN(C)Cc3ccccc3)cc2)on1 (stereo not given) | 24.7 | -3.9% | -0.7% | i | i
Cc1ccc(SC[C@H](Cc2ccccc2)N2CC[C@@H](C(C)(C)C)CCC2=O)cc1 | . | . | . | i | ?
C=C1C(=O)OC2C1CCC(C)C1C=CC(=O)C12C (stereo not given) | -67.7* | 6.51µM* | 2.06µM* | ? | ?
O=C1N(c2ccccc2C(F)(F)F)O[C@@]1(c1ccccc1)C1CCCC1 | -22.3 | -4.6% | 16.4µM* | i | i
CN(c1ccccc1)S(=O)(=O)c1cccc(C(=O)Nc2nn[nH]n2)c1 | 3.9 | 29.0% | -1.1% | i | i
COC(=O)c1ccccc1NC(=O)N1c2ccccc2Sc2ccccc21 | -16.6 | 8.0% | 8.2µM* | ? | i
CN(C)c1nc(C(=O)Nc2ccccc2)nc(N(C)C)n1 | 6.7 | 0.0% | 7.8% | i | i
CCOn1c(-n2nc(C)cc2C)nc2ccccc2c1=O | 4.2 | -2.6% | 6.1% | i | i
